Results: the supplement of paper PMC10849652
Targets with a hit are over-represented here; the source holds about 7,900 in all. About 0.6% of all pairs of compound and target were hits. A number with no mark means an inactive call.

Columns and labels:
Test in all cases: log2 fold change, soluble protein after heating vs DMSO (PISA); higher = thermal stabilisation; K562 cells, 10 uM, 30 min; active = over 0.2 and 3.5 SD of the protein, either way, in both replicates (recomputed)
[1] = compound: CC1=C(C=C(C=C1)NC(=O)C2=CC(=CC=C2)C(C)(C)C#N)NC3=CC4=C(C=C3)N=CN(C4=O)C
Procedure, shortened: (§1)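 For each measurement, 10 μM compound was applied for 30 min to K562 cells at 2×10^6 cells/mL. Aliquots were heated for 3 min across 48°C-58°C, pooled, and extracted in PBS with 0.5% NP-40 at 4°C; the supernatant after 21,000xg for 90 min was soluble protein. This was quantified by TMTpro 16plex LC-MS/MS with channel sums equalised, and thermal stability was reported relative to control samples from duplicates, on a log2 fold-change scale.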

[2] = compound: CC1=C(C=C(C=C1)NC(=O)C2=CC(=CC=C2)N(C)C)NC(=O)C3=CC=C(C=C3)O
Procedure, shortened: as §1

[3] = compound: CC1=CC=C(C=C1)SC2=C3C=C(SC3=CN=C2)C(=O)N
Procedure, shortened: as §1

[4] = compound: CC1=NC(=CC=C1)C2=C(N=C(N2)C(C)(C)C)C3=CC4=NC=CN=C4C=C3
Procedure, shortened: as §1

[5] = compound: CCCCN(Cc1ccc(C(=O)NO)cc1)C(=O)Nc1ccccc1 [Nexturastat A]
Procedure, shortened: as §1

[6] = compound: CCCS(=O)(=O)Nc1ccc(F)c(C(=O)c2c[nH]c3ncc(-c4ccc(Cl)cc4)cc23)c1F [vemurafenib]
Procedure, shortened: as §1

[7] = compound: CCCS(=O)(=O)Nc1ccc(F)c(C(=O)c2c[nH]c3ncc(Cl)cc23)c1F
Procedure, shortened: as §1

[8] = compound: CCCc1cc(C)[nH]c(=O)c1CNC(=O)c1cc(-c2ccnc(N3CCN(C)CC3)c2)cc2c1cnn2C(C)C
Procedure, shortened: as §1

[9] = compound: CCN(CC)Cc1ccc2cc(COC(=O)Nc3ccc(C(=O)NO)cc3)ccc2c1 [givinostat]
Procedure, shortened: as §1

[10] = compound: CCN(CCCOc1ccc2c(Nc3cc(CC(=O)Nc4cccc(F)c4)[nH]n3)ncnc2c1)CCOP(=O)(O)O [barasertib]
Procedure, shortened: as §1

[11] = compound: CC[C@@H]1C(=O)N(C)c2cnc(Nc3ccc(C(=O)NC4CCN(C)CC4)cc3OC)nc2N1C1CCCC1
Procedure, shortened: as §1

[12] = compound: CC[C@@H]1C(=O)N(C)c2cnc(Nc3ccc(C(=O)N[C@H]4CC[C@H](N5CCN(CC6CC6)CC5)CC4)cc3OC)nc2N1C(C)C [volasertib]
Procedure, shortened: as §1

[13] = compound: CC[C@H](C)N1C=C(C2=C(C=C(C=C21)C3=CN=C(C=C3)N4CCNCC4)C(=O)NCC5=C(C=C(NC5=O)C)C)C
Procedure, shortened: as §1

[14] = compound: CC[C@H](C)[C@@H](C(=O)N[C@@H]([C@@H](C)O)C(=O)N[C@@H](CC(C)C)C(=O)[C@]1(CO1)C)NC(=O)[C@H]([C@@H](C)CC)N(C)C(=O)C [epoxomicin]
Procedure, shortened: as §1

[15] = compound: CCn1c(C(=O)N(C2CC2)C2CC2)cc2c3c(ncn3C)c(Nc3cc(C)n(C)n3)nc21
Procedure, shortened: as §1

[16] = compound: CCn1cc(-c2ccnc3[nH]c(-c4cccc(CN(C)C)c4)cc23)c(-c2ccc(NC(=O)N(C)C)cc2)n1
Procedure, shortened: as §1

[17] = compound: CN(C)CC(=O)Nc1ccc2[nH]c(=O)c3ccccc3c2c1
Procedure, shortened: as §1

[18] = compound: CN(CCOC1=CC=C(C=C1)C[C@H]2C(=O)NC(=O)S2)C3=CC=CC=N3 (racemic) [rosiglitazone]
Procedure, shortened: as §1

[19] = compound: CN1C2=C(C3=C1C(=O)N(N=C3)CC4=CC(=CC=C4)N)SC(=C2)S(=O)C
Procedure, shortened: as §1

[20] = compound: CN1CCC(CNc2ccc3ncc(-c4cccc(OC(F)(F)F)c4)n3n2)CC1
Procedure, shortened: as §1

Chain of UniProt P49792 (P49792 whole entry, looked up): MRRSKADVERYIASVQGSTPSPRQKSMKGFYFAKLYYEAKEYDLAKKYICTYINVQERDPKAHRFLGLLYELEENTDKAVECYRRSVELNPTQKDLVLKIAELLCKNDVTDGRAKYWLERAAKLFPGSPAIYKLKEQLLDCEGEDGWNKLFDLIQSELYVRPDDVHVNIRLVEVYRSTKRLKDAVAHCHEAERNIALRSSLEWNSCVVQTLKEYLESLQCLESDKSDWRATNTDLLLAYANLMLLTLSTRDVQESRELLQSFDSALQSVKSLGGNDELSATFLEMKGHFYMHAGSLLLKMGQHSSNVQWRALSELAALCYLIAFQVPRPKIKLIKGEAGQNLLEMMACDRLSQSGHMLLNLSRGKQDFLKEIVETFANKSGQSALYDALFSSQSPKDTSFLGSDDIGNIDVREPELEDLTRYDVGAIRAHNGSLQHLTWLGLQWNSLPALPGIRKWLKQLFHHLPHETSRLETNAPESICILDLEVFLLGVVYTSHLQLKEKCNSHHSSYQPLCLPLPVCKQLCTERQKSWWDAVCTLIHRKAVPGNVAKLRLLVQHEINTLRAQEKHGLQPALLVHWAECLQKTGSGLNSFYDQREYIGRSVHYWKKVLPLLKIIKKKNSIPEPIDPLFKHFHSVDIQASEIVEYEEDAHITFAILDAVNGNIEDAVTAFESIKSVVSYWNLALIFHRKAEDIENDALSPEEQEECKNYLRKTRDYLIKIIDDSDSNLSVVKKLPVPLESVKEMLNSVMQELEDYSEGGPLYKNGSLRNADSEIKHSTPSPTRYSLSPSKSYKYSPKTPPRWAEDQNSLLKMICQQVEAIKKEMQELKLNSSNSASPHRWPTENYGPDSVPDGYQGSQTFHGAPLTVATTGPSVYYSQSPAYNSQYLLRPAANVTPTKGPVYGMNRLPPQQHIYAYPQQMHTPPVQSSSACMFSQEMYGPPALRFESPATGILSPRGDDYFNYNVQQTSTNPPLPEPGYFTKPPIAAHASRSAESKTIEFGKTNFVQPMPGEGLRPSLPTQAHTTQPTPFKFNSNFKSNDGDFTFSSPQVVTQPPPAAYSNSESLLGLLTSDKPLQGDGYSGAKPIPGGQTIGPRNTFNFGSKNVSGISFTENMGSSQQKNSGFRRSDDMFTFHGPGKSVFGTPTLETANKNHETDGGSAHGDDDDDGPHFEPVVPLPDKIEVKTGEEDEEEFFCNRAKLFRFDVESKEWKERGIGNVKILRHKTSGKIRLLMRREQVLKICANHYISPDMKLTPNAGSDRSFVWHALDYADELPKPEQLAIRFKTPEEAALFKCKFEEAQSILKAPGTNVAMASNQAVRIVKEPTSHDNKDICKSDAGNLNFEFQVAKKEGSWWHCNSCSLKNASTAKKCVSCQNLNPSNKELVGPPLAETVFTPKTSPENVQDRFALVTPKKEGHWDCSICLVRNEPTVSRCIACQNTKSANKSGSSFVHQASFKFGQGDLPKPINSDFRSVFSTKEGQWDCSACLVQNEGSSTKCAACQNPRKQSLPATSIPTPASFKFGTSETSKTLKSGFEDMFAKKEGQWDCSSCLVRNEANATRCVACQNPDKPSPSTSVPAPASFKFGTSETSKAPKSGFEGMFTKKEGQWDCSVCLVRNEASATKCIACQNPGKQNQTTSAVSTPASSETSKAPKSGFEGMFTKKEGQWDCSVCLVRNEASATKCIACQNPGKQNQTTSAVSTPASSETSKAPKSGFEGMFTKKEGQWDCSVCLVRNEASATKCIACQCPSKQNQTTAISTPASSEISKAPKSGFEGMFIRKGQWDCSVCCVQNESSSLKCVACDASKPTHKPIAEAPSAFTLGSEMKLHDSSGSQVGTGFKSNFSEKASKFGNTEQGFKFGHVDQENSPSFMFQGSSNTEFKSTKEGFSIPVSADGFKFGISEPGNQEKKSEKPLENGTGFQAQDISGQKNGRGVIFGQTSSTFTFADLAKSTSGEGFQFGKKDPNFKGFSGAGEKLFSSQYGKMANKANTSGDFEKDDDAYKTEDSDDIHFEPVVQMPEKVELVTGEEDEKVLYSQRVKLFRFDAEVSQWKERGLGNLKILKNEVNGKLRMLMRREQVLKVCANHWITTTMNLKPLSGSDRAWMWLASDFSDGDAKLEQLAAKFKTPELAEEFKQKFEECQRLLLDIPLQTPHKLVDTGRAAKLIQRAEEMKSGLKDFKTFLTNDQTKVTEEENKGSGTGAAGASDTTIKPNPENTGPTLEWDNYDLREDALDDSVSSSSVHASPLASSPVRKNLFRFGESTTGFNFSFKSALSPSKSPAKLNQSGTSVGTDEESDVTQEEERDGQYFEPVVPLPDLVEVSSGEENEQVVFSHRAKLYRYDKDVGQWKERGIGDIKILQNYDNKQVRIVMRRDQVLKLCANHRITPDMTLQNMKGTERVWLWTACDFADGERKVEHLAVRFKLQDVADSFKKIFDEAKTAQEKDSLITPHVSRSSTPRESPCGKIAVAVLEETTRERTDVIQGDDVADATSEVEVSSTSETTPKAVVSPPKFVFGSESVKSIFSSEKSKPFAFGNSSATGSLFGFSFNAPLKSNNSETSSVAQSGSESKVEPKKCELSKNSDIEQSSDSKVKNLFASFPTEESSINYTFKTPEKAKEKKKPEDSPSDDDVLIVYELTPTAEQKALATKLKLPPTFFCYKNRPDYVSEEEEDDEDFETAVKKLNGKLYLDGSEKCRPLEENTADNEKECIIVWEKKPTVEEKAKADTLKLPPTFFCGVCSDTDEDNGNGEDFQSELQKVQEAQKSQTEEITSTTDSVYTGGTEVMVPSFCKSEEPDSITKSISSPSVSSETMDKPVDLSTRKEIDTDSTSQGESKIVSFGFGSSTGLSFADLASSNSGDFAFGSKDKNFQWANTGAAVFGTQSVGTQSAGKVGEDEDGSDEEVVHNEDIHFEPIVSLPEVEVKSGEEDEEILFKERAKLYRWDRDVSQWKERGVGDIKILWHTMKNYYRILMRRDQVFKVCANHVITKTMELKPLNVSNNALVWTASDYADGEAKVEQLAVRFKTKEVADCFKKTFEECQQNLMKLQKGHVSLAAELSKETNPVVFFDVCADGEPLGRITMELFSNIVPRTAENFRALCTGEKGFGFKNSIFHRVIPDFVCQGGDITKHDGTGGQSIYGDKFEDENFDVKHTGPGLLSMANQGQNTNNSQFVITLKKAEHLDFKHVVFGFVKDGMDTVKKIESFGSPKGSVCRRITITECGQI
Chain of UniProt Q9HB40 (Q9HB40 whole entry, looked up): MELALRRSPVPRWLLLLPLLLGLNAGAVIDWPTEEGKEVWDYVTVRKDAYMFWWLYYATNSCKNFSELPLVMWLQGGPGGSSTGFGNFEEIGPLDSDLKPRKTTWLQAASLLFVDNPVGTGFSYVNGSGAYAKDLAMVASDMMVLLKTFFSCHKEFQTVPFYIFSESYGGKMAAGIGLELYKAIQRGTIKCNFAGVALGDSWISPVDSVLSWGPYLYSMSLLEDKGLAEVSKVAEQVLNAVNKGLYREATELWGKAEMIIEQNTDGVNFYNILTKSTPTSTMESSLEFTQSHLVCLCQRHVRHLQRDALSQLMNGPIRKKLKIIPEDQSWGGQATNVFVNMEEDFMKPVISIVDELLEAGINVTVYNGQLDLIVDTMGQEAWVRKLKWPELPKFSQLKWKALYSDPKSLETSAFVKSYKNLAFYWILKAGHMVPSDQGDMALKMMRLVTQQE
Chain of UniProt Q9BUV8 (Q9BUV8 whole entry, looked up): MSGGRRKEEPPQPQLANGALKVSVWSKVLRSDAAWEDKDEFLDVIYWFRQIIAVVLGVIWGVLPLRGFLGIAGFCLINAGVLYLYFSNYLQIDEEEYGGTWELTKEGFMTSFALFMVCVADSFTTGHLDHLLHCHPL
Chain of UniProt Q8TC12 (Q8TC12 whole entry, looked up): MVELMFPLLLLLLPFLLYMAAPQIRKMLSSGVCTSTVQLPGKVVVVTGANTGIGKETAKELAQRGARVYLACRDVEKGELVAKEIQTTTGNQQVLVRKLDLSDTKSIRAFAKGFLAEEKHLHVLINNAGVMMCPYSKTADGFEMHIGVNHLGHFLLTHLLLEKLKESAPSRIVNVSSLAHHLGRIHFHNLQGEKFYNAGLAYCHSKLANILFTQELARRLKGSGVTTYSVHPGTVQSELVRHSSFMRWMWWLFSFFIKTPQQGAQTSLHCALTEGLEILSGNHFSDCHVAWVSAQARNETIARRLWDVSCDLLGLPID
Chain of UniProt P05543 (P05543 whole entry, looked up): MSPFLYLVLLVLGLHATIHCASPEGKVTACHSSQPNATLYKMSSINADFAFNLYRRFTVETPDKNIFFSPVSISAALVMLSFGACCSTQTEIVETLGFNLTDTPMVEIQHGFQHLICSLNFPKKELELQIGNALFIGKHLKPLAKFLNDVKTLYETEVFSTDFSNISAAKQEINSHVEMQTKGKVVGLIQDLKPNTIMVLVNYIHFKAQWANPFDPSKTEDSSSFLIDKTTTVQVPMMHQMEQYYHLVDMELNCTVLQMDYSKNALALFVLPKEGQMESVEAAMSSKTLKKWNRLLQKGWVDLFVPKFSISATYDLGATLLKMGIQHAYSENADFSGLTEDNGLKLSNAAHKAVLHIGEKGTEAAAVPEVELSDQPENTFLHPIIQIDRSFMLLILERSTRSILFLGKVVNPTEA
Chain of UniProt Q8TBN0 (Q8TBN0 whole entry, looked up): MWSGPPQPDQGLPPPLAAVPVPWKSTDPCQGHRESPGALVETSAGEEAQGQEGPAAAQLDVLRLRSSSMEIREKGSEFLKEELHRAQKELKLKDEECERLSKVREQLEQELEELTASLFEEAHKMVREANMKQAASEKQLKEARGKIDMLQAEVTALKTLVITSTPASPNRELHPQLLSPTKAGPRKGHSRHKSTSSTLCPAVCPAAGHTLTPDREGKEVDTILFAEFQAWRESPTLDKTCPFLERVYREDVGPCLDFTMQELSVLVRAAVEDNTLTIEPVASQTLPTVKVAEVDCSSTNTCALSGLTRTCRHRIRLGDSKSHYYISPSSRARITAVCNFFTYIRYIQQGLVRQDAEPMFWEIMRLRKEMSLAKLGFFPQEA
Chain of UniProt P35244 (P35244 whole entry, looked up): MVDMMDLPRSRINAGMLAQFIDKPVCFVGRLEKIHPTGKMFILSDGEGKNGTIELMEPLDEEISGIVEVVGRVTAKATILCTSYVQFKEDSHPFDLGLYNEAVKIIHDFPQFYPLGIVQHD

Row | Target | log2 fold change [1] | log2 fold change [2] | log2 fold change [3] | log2 fold change [4] | log2 fold change [5] | log2 fold change [6] | log2 fold change [7] | log2 fold change [8] | log2 fold change [9] | log2 fold change [10] | log2 fold change [11] | log2 fold change [12] | log2 fold change [13] | log2 fold change [14] | log2 fold change [15] | log2 fold change [16] | log2 fold change [17] | log2 fold change [18] | log2 fold change [19] | log2 fold change [20]
1 | SDHC (UniProt Q99643) | 0.01 | 0.023 | -0.041 | 0.023 | -0.217 | 0.128 | 0.038 | -0.122 | -0.108 | -0.04 | 0.042 | 0.036 | -0.1 | 0.205 | 0.018 | 0 | 0.264 | 0.064 | -0.068 | 0.023
2 | RPA3 (UniProt P35244) | 0.076 | -0.059 | 0.111 | 0.014 | 0.091 | 0.298 (active) | 0.053 | -0.044 | -0.109 | 0.066 | -0.006 | -0.056 | -0.002 | 0.06 | 0.021 | -0.044 | 0.163 | 0.003 | -0.054 | 0.039
3 | SLC19A1 (UniProt P41440) | 0.112 | -0.054 | -0.019 | -0.023 | -0.107 | 0.002 | -0.031 | -0.018 | 0.007 | -0.011 | 0.08 | 0.078 | -0.062 | 0.087 | 0.019 | -0.047 | 0.003 | 0.019 | -0.109 | 0.172
4 | SCPEP1 (UniProt Q9HB40) | -0.003 | 0.016 | 0.05 | 0.022 | -0.035 | 0.002 | 0.013 | -0.028 | -0.031 | 0.012 | -0.608 (active) | -1.44 (active) | -0.022 | 0.044 | 0.011 | -0.095 | -0.001 | 0.019 | 0.019 | -0.846 (active)
5 | RDH11 (UniProt Q8TC12) | 0.068 | -0.054 | 0.019 | -0.016 | 0.011 | 0.042 | 0.035 | 0.007 | 0.066 | 0.057 | -0.213 | -0.543 (active) | 0.015 | 0.045 | -0.024 | -0.072 | 0.037 | -0.041 | 0.027 | -0.466 (active)
6 | RBM25 (UniProt P49756) | -0.032 | 0.017 | -0.007 | -0.074 | 0.02 | 0.019 | 0 | -0.093 | 0.202 | 0.035 | 0.024 | -0.239 | -0.019 | 0.015 | -0.104 | 0.074 | 0.041 | -0.019 | 0.086 | -0.07
7 | RAB3GAP2 (UniProt Q9H2M9) | -0.001 | -0.018 | 0.017 | -0.029 | 0.215 | 0.06 | 0.026 | 0.092 | 0.106 | 0.068 | -0.101 | -0.358 | 0.044 | 0.022 | -0.041 | 0.088 | 0.04 | 0.053 | 0.133 | -0.132
8 | RANBP2 (UniProt P49792) | 0.089 | -0.07 | -0.041 | 0.04 | 0.221 | -0.086 | 0.03 | -0.072 | 0.046 | 0.036 | 0.058 | -0.006 | -0.008 | 0 | -0.063 | 0.099 | 0.026 | 0.03 | -0.033 | -0.052
9 | RAB3IL1 (UniProt Q8TBN0) | 0.005 | 0.002 | 0.008 | 0.02 | -0.124 | 0.018 | 0.062 | -0.025 | -0.024 | 0.015 | -0.018 | -0.136 | -0.001 | -0.001 | -0.014 | -0.15 | 0.009 | 0.029 | -0.035 | 0.013
10 | RPS20 isoform 2 (UniProt P60866) | 0.056 | 0.021 | -0.049 | -0.077 | 0.112 | -0.117 | -0.068 | 0.008 | -0.032 | -0.063 | 0.114 | 0.31 | -0.009 | -0.103 | -0.02 | 0.065 | -0.03 | -0.037 | 0.091 | 0.063
11 | RPS18 (UniProt P62269) | -0.014 | 0 | -0.049 | -0.061 | 0.148 | -0.125 | -0.04 | -0.01 | 0.021 | -0.067 | 0.158 | 0.3 | -0.011 | -0.111 | -0.029 | 0.057 | -0.036 | -0.11 | 0.096 | 0.11
12 | SERPINA7 (UniProt P05543) | -0.121 | 0.496 | 0.067 | -0.021 | 0.086 | -0.06 | -0.271 | -0.349 | -0.043 | -0.127 | 0.055 | 0.309 | 0.044 | -0.68 (active) | 0.073 | 0.036 | -0.123 | -0.014 | 0.255 | 0.279
13 | RFC3 (UniProt P40938) | -0.003 | -0.031 | 0.05 | 0.058 | -0.032 | 0.048 | 0.101 | 0 | -0.007 | -0.011 | -0.008 | -0.052 | 0.047 | 0.042 | 0.001 | -0.081 | 0.038 | 0.05 | -0.096 | -0.008
14 | SART3, A0A499FI31 | 0.015 | -0.05 | -0.014 | 0.04 | -0.043 | 0.023 | 0.072 | -0.013 | 0.012 | 0.022 | -0.235 | -0.557 (active) | 0.061 | 0.065 | -0.008 | -0.017 | 0.017 | 0.038 | -0.056 | -0.211
15 | RAB5IF isoform 5 (UniProt Q9BUV8) | 0.044 | 0.01 | -0.042 | 0.247 | -0.143 | 0.047 | 0.012 | 0.244 | -0.007 | -0.003 | -0.025 | 0.036 | -0.129 | 0.017 | 0.011 | -0.056 | -0.031 | 0.028 | 0.003 | 0.092
16 | RDH10 (UniProt Q8IZV5) | 0.004 | -0.034 | 0.047 | -0.055 | -0.107 | -0.016 | -0.058 | -0.043 | -0.091 | 0.011 | 0.068 | 0.037 | 0.034 | -0.026 | -0.056 | 0.021 | -0.006 | 0.021 | -0.19 | 0.09
